According to the supplement of paper PMC7156485:
± gives the standard deviation of the averaged measurements.

Assays:
Conditions in all cases: concentration: 10 µM; 24 h
HCC1569 [1] = assay: cell number relative to DMSO (% of DMSO); higher = more cells (less growth inhibition / toxicity)
Summary of the method: (§1)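 Six fields per well were imaged at ×10 after the cells were fixed in 3.7% formaldehyde and stained with a rabbit anti-H1.0 antibody, an AlexaFluor 647 secondary and DAPI. The HCC1569 and TDF cells had been plated at 800 per well in 384-well plates (RPMI, 10% FBS) and treated in triplicate with compounds at 10 µM for 24 h at 37 °C. The values are the median of replicates of H1.0 nuclear intensity or cell number, as percent of the plate control. Smoothing for positional effects was applied to HCC1569 data.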

TDF [2] = assay: as above
Summary of the method: as §1

TDF [3] = assay: H1.0 immunofluorescence intensity relative to DMSO (% of DMSO); higher = stronger H1.0 induction, active = 120 or more
Summary of the method: as §1

HCC1569 [4] = assay: H1.0 immunofluorescence intensity relative to DMSO (% of DMSO); higher = stronger H1.0 induction, active = 140 or more
Summary of the method: as §1
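Wherever H1.0 immunofluorescence intensity relative to DMSO is given: TDF is a line of transformed human dermal fibroblasts of mesenchymal origin.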
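Wherever cell number relative to DMSO is given: TDF denotes transformed human dermal fibroblasts of mesenchymal origin.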

Cc1ccc(C(=CCN2CCCC2)c2ccccn2)cc1.Cl [Trans-triprolidine.HCl]
cell number (HCC1569 [1]): 100 | cell number (TDF [2]): 95.5 | H1.0 immunofluorescence intensity (TDF [3]): 99 (inactive) | H1.0 immunofluorescence intensity (HCC1569 [4]): 110 (inactive)

COc1cc(C=CC(=O)c2ccc(O)cc2O)ccc1O [Homobutein]
cell number (HCC1569 [1]): 95.5 | cell number (TDF [2]): 101 | H1.0 immunofluorescence intensity (TDF [3]): 92 (inactive) | H1.0 immunofluorescence intensity (HCC1569 [4]): 100 (inactive)

Cc1cccc(C)c1OCC(N)C(C)C.I (configuration not stated)
cell number (HCC1569 [1]): 103 | cell number (TDF [2]): 108 | H1.0 immunofluorescence intensity (TDF [3]): 91.3 (inactive) | H1.0 immunofluorescence intensity (HCC1569 [4]): 94.3 (inactive)

COCCOC(=O)C1=C(C)NC(C)=C(C(=O)OCC=Cc2ccccc2)C1c1cccc([N+](=O)[O-])c1 (configuration not stated) [Cilnidipine]
cell number (HCC1569 [1]): 104 | cell number (TDF [2]): 108 | H1.0 immunofluorescence intensity (TDF [3]): 90.2 (inactive) | H1.0 immunofluorescence intensity (HCC1569 [4]): 111 (inactive)

NC(=O)c1cccc(-c2cccc(OC(=O)NC3CCCCC3)c2)c1
cell number (HCC1569 [1]): 97.3 | cell number (TDF [2]): 97.5 | H1.0 immunofluorescence intensity (TDF [3]): 105 (inactive) | H1.0 immunofluorescence intensity (HCC1569 [4]): 124 (inactive)

CCC=CCC=CCC=CCC=CCC=CCCCCCC(=O)O [Docosapentaenoic acid]
cell number (HCC1569 [1]): 100.4 ± 0.68 | cell number (TDF [2]): 97.7 ± 1.7 | H1.0 immunofluorescence intensity (TDF [3]): 101 (inactive) | H1.0 immunofluorescence intensity (HCC1569 [4]): 103 (inactive)

CCn1cc(C(=O)O)c(=O)c2cc(F)c(N3CCNCC3)cc21 [Norfloxacin]
cell number (HCC1569 [1]): 100 | cell number (TDF [2]): 108 | H1.0 immunofluorescence intensity (TDF [3]): 105 (inactive) | H1.0 immunofluorescence intensity (HCC1569 [4]): 101 (inactive)

C=CCc1ccccc1OCC(O)CNC(C)C.Cl (configuration not stated) [Alprenolol hydrochloride]
cell number (HCC1569 [1]): 96.8 | cell number (TDF [2]): 91 | H1.0 immunofluorescence intensity (TDF [3]): 103 (inactive) | H1.0 immunofluorescence intensity (HCC1569 [4]): 104 (inactive)

NC(=O)NO [Hydroxyurea]
cell number (HCC1569 [1]): 103 | cell number (TDF [2]): 108 | H1.0 immunofluorescence intensity (TDF [3]): 93.9 (inactive) | H1.0 immunofluorescence intensity (HCC1569 [4]): 91.8 (inactive)

CC(C)NNC(=O)c1ccncc1 [Iproniazid]
cell number (HCC1569 [1]): 104 | cell number (TDF [2]): 103 | H1.0 immunofluorescence intensity (TDF [3]): 100 (inactive) | H1.0 immunofluorescence intensity (HCC1569 [4]): 112 (inactive)

COc1ccc(CCN(C)CCCC(C#N)(c2cc(OC)c(OC)c(OC)c2)C(C)C)cc1OC.Cl (racemic)
cell number (HCC1569 [1]): 96.5 | cell number (TDF [2]): 109 | H1.0 immunofluorescence intensity (TDF [3]): 89 (inactive) | H1.0 immunofluorescence intensity (HCC1569 [4]): 92.3 (inactive)

CCOc1ccc2c(c1)C(C)=CC(C)(C)N2 [Ethoxyquin]
cell number (HCC1569 [1]): 100 | cell number (TDF [2]): 104 | H1.0 immunofluorescence intensity (TDF [3]): 96.1 (inactive) | H1.0 immunofluorescence intensity (HCC1569 [4]): 98.9 (inactive)

C=C1C(=O)OC2C1CCC(C)=CCCC1(C)OC21 (configuration not stated) [Parthenolide]
cell number (HCC1569 [1]): 65.2 ± 7.3 | cell number (TDF [2]): 50.3 ± 3.6 | H1.0 immunofluorescence intensity (TDF [3]): 119 (inactive) | H1.0 immunofluorescence intensity (HCC1569 [4]): 149 (active)

CC[C@H](C)[C@H](N)C(=O)N1CCC[C@H]1C(=O)N[C@H](C(=O)O)[C@@H](C)CC
cell number (HCC1569 [1]): 102 | cell number (TDF [2]): 85.3 | H1.0 immunofluorescence intensity (TDF [3]): 97.2 (inactive) | H1.0 immunofluorescence intensity (HCC1569 [4]): 103 (inactive)

CC[N+](CC)(CC)CCOc1ccc(C=Cc2ccccc2)cc1.[I-]
cell number (HCC1569 [1]): 99.7 | cell number (TDF [2]): 72.2 | H1.0 immunofluorescence intensity (TDF [3]): 104 (inactive) | H1.0 immunofluorescence intensity (HCC1569 [4]): 111 (inactive)

Nc1ncnc2n[nH]c(Nc3ccc(F)cc3)c12 [MNK1 Inhibitor]
cell number (HCC1569 [1]): 91.2 | cell number (TDF [2]): 110 | H1.0 immunofluorescence intensity (TDF [3]): 88.8 (inactive) | H1.0 immunofluorescence intensity (HCC1569 [4]): 140 (inactive)

CC(C)OC(=O)CCCC=CCC1C(O)CC(O)C1CCC(O)CCc1ccccc1 (configuration not stated) [Latanoprost]
cell number (HCC1569 [1]): 103 | cell number (TDF [2]): 108 | H1.0 immunofluorescence intensity (TDF [3]): 86.7 (inactive) | H1.0 immunofluorescence intensity (HCC1569 [4]): 105 (inactive)

CCCc1nc2c(C)cc(-c3nc4ccccc4n3C)cc2n1Cc1ccc(-c2ccccc2C(=O)O)cc1 [Telmisartan]
cell number (HCC1569 [1]): 99.7 | cell number (TDF [2]): 97.5 | H1.0 immunofluorescence intensity (TDF [3]): 101 (inactive) | H1.0 immunofluorescence intensity (HCC1569 [4]): 97.2 (inactive)

CC(C)(C)NCC(O)c1ccc(O)c(CO)c1.CC(C)(C)NCC(O)c1ccc(O)c(CO)c1.O=S(=O)(O)O (configuration not stated) [Salbutamol hemisulfate]
cell number (HCC1569 [1]): 99.9 | cell number (TDF [2]): 103 | H1.0 immunofluorescence intensity (TDF [3]): 84.9 (inactive) | H1.0 immunofluorescence intensity (HCC1569 [4]): 106 (inactive)

O=C1NC(=O)c2cc(Nc3ccc(F)cc3)c(Nc3ccc(F)cc3)cc21
cell number (HCC1569 [1]): 93.4 | cell number (TDF [2]): 110 | H1.0 immunofluorescence intensity (TDF [3]): 93.4 (inactive) | H1.0 immunofluorescence intensity (HCC1569 [4]): 133 (inactive)

Cc1cccc2c3c(ccc12)C1=C(C(=O)C3=O)C(C)CO1 (configuration not stated) [Dihydrotanshinone]
cell number (HCC1569 [1]): 53.6 | cell number (TDF [2]): 33.6 | H1.0 immunofluorescence intensity (TDF [3]): 111 (inactive) | H1.0 immunofluorescence intensity (HCC1569 [4]): 106 (inactive)

Cc1c2oc3c(C)ccc(C(=O)NC4C(=O)NC(C(C)C)C(=O)N5CCCC5C(=O)N(C)CC(=O)N(C)C(C(C)C)C(=O)OC4C)c3nc-2c(C(=O)NC2C(=O)NC(C(C)C)C(=O)N3CCCC3C(=O)N(C)CC(=O)N(C)C(C(C)C)C(=O)OC2C)c(N)c1=O (configuration not stated) [Actinomycin D]
cell number (HCC1569 [1]): 46.2 | cell number (TDF [2]): 16.9 | H1.0 immunofluorescence intensity (TDF [3]): 179 (active) | H1.0 immunofluorescence intensity (HCC1569 [4]): 175 (active)

CS(=O)(=O)N1CCN(Cc2cc3nc(-c4cccc5[nH]ncc45)nc(N4CCOCC4)c3s2)CC1
cell number (HCC1569 [1]): 57.3 | cell number (TDF [2]): 77.8 | H1.0 immunofluorescence intensity (TDF [3]): 85.3 (inactive) | H1.0 immunofluorescence intensity (HCC1569 [4]): 137 (inactive)
